Compound activity as filed in PubChem BioAssay.
FBW7 activator – activators of human E3 ligase FBW7 | normalized activity (activation), % at 26.1 µM | 650,000 tested, 0.13% active | AlphaScreen FBW7–phospho-cyclin E peptide binding, activator screen | Q969H0; in the data active = normalized activity above about 1.9%;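 note: purified mutant Fbw7 with reduced substrate affinity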
TEAD-YAP block – TEAD-YAP interaction inhibition; HEK-TIYL cells, TEAD-Gal4/YAP UAS-luciferase luminescence; inhibition, % at 9.12 µM; 640,000 tested, 1.4% active; AID 1259422; in the data active = inhibition above about 32%
GPR151 activ – human GPR151 activation; PathHunter beta-arrestin GPR151 cells, luminescence; activation, % at 11.2 µM; 650,000 tested, 1% active; AID 1508602; in the data active = activation above about 4.9%
Target sequence (Q8TDV0 whole entry, looked up): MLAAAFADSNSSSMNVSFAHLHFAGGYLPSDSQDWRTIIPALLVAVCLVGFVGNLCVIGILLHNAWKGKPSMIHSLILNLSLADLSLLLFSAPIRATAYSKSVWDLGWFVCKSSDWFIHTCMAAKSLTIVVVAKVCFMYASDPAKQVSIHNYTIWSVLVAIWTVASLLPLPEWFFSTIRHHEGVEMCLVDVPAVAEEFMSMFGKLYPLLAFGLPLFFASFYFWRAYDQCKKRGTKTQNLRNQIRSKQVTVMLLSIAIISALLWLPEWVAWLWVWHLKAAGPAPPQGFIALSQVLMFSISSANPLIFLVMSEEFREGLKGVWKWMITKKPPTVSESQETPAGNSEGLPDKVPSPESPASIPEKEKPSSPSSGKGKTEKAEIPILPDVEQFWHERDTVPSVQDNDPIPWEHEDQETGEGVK
MITF primary – inhibitors of human MITF; O75030; AlphaScreen MITF homodimerization, bead proximity signal; inhibition, % at 2.6 µM; 650,000 tested, 0.91% active; in the data active = inhibition above about 50%
MITF inh conf – human MITF inhibition, confirmation. shares compounds with MITF primary. AlphaScreen MITF homodimerization, biotin/His-MITF beads. inhibition, % at 2.6 µM. 4,700 tested, 16% active;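 active = inhibition above a cutoff derived from the DMSO control wells, cut at about 28% in these data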;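 note: inhibitors lower the bead chemiluminescence by keeping MITF from dimerizing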
AlphaScreen DR – optically interferes with AlphaScreen signal in dose response; shares compounds with MITF primary; AlphaScreen optical interference counterscreen, cell-free; IC50, µM; 480 tested, 6% active; AID 1259373; call rule not given here
AS interf ctr – optically interferes with AlphaScreen signal | shares compounds with MITF primary | LysRS AlphaScreen counterscreen, signal interference, triplicate | inhibition, % at 2.6 µM | 4,700 tested, 7.6% active | AID 1259376;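 active = inhibition above a cutoff derived from the DMSO control wells, cut at about 30% in these data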
Numbers stand for hits; – = inactive; · = no result given; ! = not confirmed by another sample. In the library only some 3.4% were active in any assay of this set; here they are far more common.

SMILES	FBW7 activator	TEAD-YAP block	GPR151 activ	MITF primary	MITF inh conf	AS interf ctr	others
N#CCSc1nnc(CNC(=O)c2ccc(F)cc2)o1	–	–	–	–	·	·
CN(C)CCCNc1ncnc2sc3c(c12)CCC3	–	–	–	78.8	–	29.9
Cc1c(NC(=O)c2cc(F)c(F)cc2Cl)c(=O)n(-c2ccccc2)n1C	–	–	–	–	·	·
COc1ccc(OC)c(CN2CCN(Cc3ccc(F)cc3)CC2)c1	–	–	–	83.3	37.3	–	AlphaScreen DR=–
CCOc1cccc(OCCOCCNC(C)(C)C)c1	–	–	–	67	–	–
CCOC(=O)C1CCCN(Cc2c(F)cccc2Cl)C1 (stereo unspecified)	–	–	–	54	–	–
COc1ccccc1CNS(=O)(=O)c1ccc(F)c(C(=O)Nc2ccc(Cl)cc2)c1	–	–	–	–	·	·
COc1ccc(C(=O)Oc2c(CN3CCOCC3)cc(Cl)c3cccnc23)cc1OC	–	–	–	–	·	·
C/C(=N\Nc1nc2ccccc2[nH]1)c1ccccn1	–	74.2	–	105.2	110.3	99.4
CNC(=O)c1c(NC(=O)c2ccc(OC)cc2)sc2c1CCC2	–	–	–	–	·	·
C=C(C)CNC(=S)Nc1ccccc1	–	–	–	77!	–	–
Cc1cnc(Nc2ccncn2)nc1NCc1cccc(C(F)(F)F)c1	–	–	–	–	·	·
CCOC(=O)C(NC(=O)c1ccc(F)cc1)(Nn1cnnc1)C(F)(F)F (stereo unspecified)	–	–	–	–	·	·
CC(C)CCN1NC2(CCCCC2)NC1=S	–	–	–	65.3	–	–
Cc1c(C(=O)OCC2CCCO2)[nH]c2c1C(=O)CC(c1ccc(F)cc1)C2 (stereo unspecified)	–	–	–	–	·	·
CCOc1ccc(/C=C(/C#N)c2ccc3c(c2)OCO3)cc1	–	–	–	–	·	·
Nc1ncnc(N2CCCc3ccccc32)c1[N+](=O)[O-]	–	–	–	–	·	·
CCN(CC)C(=O)CN1CCC(O)(c2ccccn2)CC1	–	–	–	–	·	·
O=C1N[C@@H](Cc2ccccc2)C(=O)N2CCN(C(=O)NC3CCCCC3)C[C@H]12	–	–	–	76	69	–	AlphaScreen DR=–
Cc1cc(C)n2nc(C(=O)Nc3ccc(Br)c(C)c3)nc2n1	–	–	–	51	–	–
CN(C)CCCNCC(=O)NN(c1ccccc1)c1ccccc1	–	–	–	63.6	–	–
CC(C)(C)NC(=O)CCN(N)C1=NS(=O)(=O)c2ccccc21	–	–	–	–	·	·
O=C(NCc1cccnc1)c1cc2ccccc2o1	–	–	–	52	–	–
COc1ccc(OC)c(CN2CCN(Cc3cccc(Cl)c3)CC2)c1	–	–	–	72.9	–	–
O=c1ccc(-c2ccc3cnc(Nc4ccc(-n5cnc(N6CCOCC6)n5)cc4)nc3c2)c[nH]1	–	–	–	60	–	–
SMILES	FBW7 activator	TEAD-YAP block	GPR151 activ	MITF primary	MITF inh conf	AS interf ctr	others
O=C(Nc1cc(C(F)(F)F)ccc1Cl)c1nn2c(C(F)(F)F)cc(-c3ccccc3)nc2c1Cl	–	–	–	64.8	–	–
COC(=O)c1c(C)oc2ccc(N(C(=O)c3ccncc3)S(=O)(=O)c3ccc(Cl)cc3)cc12	–	–	–	–	·	·
CCOC(=O)C1=C(O)/C(=C/c2cn(Cc3ccccc3)c3ccccc23)SC1=Nc1ccc(C)cc1	–	–	–	–	·	·
CCCOC(=O)c1c(NC(=O)/C=C/C(=O)O)sc2c1CCCCC2	–	–	–	–	·	·
Cc1nccn1Cc1ccc(O)c2ncccc12	–	–	–	82	103	101
Cc1ccc(COc2ccc(/C=N/N=C3\NC(=O)C(CC(=O)O)S3)cc2)cc1 (stereo unspecified)	–	–	–	52.8	35.1	–	AlphaScreen DR=–
CC(C)(C)c1ccc(OCCn2cncn2)c(Cl)c1	–	–	–	58	32	–	AlphaScreen DR=–
COc1ccc(-c2noc(CN3CCC(O)(c4cccc(C(F)(F)F)c4)CC3)n2)cc1	–	–	–	–	·	·
O=C(/C=C/c1ccco1)NC(=S)Nc1cccc(C(=O)O)c1	–	–	–	69.4	62.1	–	AlphaScreen DR=–
Nc1nc(SCC(=O)NC2CCCCCCC2)n[nH]1	–	–	–	–	·	·
O=C(c1ccc2cncc(-c3cc4ccccc4o3)c2n1)N1CCOCC1	–	–	–	–	·	·
O=C(CCCn1c2ccccc2c(=O)c2ccccc21)Nc1ccc(C(F)(F)F)cc1	–	–	–	–	·	·
Cc1oc(C(=O)O)cc1CSCCSCc1cc(C(=O)O)oc1C	–	–	–	51.5	42.5	–	AlphaScreen DR=–
CN(C)CCCNc1ncnc2sccc12	–	–	–	72.9	–	–
CC(C)(C)NC(=O)C(=O)NNC(=O)c1ccc([N+](=O)[O-])cc1[N+](=O)[O-]	–	–	–	66	–	–
Cc1ccc(OCCN2CCOCC2)c(Br)c1	–	–	–	64	–	–
COc1ccc(CN(C)CCc2ccccn2)cc1OC	–	–	–	77.3	–	–
CN1CCC(N(C)CC(O)COCc2ccccc2Cl)CC1 (stereo unspecified)	–	–	–	87	–	–
CC(=O)NCC(=O)NC(CC(=O)OCc1ccccc1)C(=O)OCc1ccccc1 (stereo unspecified)	–	–	–	–	·	·
COc1ccc(CN2CCN(Cc3ccccc3OC)CC2)c(OC)c1	–	–	–	78.1	–	–
CC[n+]1ccc(/C=C2\C=Cc3ccc(C)cc3N2C)cc1	–	–	–	–	·	·
CCc1ccccc1NC(=O)c1ccc(N2CCCCCC2)c([N+](=O)[O-])c1	–	–	–	–	·	·
CCC(C)c1ccccc1OCCCNCCO (stereo unspecified)	–	–	–	59	–	–
NC(=O)COC(=O)c1cc(Cl)cc(Cl)c1N	–	–	–	–	·	·
Cc1ccc(NC(=O)c2ccc3c(c2)N(CC(=O)NC2CCCCC2)C(=O)C(C)(C)O3)cc1	–	–	–	–	·	·
c1ccc(C(NCc2cccnc2)c2ccccc2)cc1	–	–	–	86.3	–	–
Cn1c(=O)c2ncn(CC(=O)NN)c2n(C)c1=O	–	–	–	–	·	·
O=C(NCc1ccccc1)c1ccc2nc(-c3csc4ccccc34)sc2c1	–	–	–	–	·	·
CCOc1ccc(CC(=O)NCCn2ccnc2C)cc1	–	–	–	–	·	·
Cc1nc2ccccc2c(C(=O)OCC(=O)c2ccccc2)c1C(=O)OCC(=O)c1ccccc1	–	–	–	–	·	·
